The text below walks through data of publication PMC7862700, “An all-to-all approach to the identification of sequence-specific readers for epigenetic DNA modifications on cytosine”.

Holding throughout (experiment): DAPPL (digital affinity profiling via proximity ligation, sequencing); 10 mM Tris-HCl pH 7.5, 50 mM NaCl, 1 mM DTT, 4% glycerol, room temperature, 30 min; GST-TFs on glutathione beads, 16-mer random dsDNA library, 0.1% formaldehyde crosslink after washing; high values mean tight binding
For one test, the target named is T1, FEV (Homo sapiens, UniProt Q99581 1-238).
T1 sequence: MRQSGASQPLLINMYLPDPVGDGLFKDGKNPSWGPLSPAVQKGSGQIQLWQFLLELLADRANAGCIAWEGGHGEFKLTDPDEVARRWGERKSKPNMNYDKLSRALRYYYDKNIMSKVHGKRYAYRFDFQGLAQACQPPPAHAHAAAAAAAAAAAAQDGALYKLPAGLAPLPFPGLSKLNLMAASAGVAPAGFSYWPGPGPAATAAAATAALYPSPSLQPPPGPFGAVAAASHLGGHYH
To be noted: protein: recombinant; tags: N-terminal GST; dsDNA, one strand shown. Summed up: (§1)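 Beads coated with glutathione captured GST-fused human transcription factors that had been expressed in yeast, and the factors were then given DNA barcodes and pooled with a tag-only sample. The pools were incubated with 200 nmole of a random double-stranded 16-mer DNA library in Tris/NaCl/DTT/glycerol buffer for 30 min at room temperature, washed, crosslinked with 0.1% formaldehyde and proximity-ligated with BsaI/T4 ligase at 37 °C for 1 h. PCR amplification and Illumina NextSeq500 sequencing came last. Binding signal is each hexamer's read frequency for a factor divided by its frequency for the tag-only sample.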

For the next test, the target named is ETV5 (Homo sapiens, UniProt P41161 1-510). Particulars: protein: recombinant; tags: N-terminal GST; dsDNA, one strand shown. In a few lines: as §1
Sequence of ETV5 (P41161 whole entry): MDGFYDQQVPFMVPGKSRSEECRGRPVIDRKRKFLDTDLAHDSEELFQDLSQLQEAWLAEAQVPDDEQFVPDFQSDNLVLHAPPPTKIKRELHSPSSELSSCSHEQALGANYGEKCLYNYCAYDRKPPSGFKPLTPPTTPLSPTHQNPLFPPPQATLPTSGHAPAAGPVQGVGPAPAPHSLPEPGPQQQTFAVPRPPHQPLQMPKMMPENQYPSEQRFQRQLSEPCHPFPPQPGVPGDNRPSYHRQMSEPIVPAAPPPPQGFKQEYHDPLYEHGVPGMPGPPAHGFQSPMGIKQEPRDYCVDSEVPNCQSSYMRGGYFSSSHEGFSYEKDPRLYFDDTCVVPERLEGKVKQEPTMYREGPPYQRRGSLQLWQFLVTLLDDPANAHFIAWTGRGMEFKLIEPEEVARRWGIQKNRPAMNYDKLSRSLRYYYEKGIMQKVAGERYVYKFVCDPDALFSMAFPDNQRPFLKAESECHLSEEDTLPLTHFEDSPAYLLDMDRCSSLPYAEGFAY
Another test addresses HSF1 (Homo sapiens, UniProt Q00613 1-529). To be noted: protein: recombinant; tags: N-terminal GST; chain copies: 3; dsDNA, one strand shown. Summed up: as §1
The target of another test is T2, SPIC (Homo sapiens, UniProt Q8N5J4 1-248).
T2 sequence: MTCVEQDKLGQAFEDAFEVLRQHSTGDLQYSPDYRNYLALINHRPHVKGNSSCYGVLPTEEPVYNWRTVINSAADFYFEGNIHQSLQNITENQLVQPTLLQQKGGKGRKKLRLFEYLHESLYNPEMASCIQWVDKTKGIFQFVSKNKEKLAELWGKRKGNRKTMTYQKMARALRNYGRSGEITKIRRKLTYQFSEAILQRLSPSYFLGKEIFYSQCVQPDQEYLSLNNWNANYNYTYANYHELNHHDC
To be noted: protein: recombinant; tags: N-terminal GST; dsDNA, one strand shown. Summed up: as §1

The target in another test is ELF4 (Homo sapiens, UniProt Q99607 1-663). To be noted: protein: recombinant; tags: N-terminal GST; dsDNA, one strand shown. In a few lines: as §1
Sequence of ELF4 (Q99607 whole entry): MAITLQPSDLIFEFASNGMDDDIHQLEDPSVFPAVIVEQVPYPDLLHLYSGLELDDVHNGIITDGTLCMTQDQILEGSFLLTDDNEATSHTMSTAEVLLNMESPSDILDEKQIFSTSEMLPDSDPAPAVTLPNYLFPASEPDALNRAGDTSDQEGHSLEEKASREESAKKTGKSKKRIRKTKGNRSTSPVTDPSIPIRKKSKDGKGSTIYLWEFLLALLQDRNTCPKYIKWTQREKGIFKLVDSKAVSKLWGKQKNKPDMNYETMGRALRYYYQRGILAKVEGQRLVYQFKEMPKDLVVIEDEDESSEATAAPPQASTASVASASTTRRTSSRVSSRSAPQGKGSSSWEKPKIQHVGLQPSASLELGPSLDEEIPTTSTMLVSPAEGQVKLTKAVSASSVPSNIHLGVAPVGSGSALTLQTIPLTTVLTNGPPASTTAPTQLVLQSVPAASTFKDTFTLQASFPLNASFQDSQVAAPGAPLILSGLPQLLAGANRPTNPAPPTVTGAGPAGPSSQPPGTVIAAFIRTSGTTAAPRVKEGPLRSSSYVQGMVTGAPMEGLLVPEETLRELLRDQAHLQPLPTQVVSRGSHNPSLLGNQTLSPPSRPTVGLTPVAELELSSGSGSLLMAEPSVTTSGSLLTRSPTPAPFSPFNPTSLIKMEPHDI
The target of the next test is T3, ELK4 (Homo sapiens, UniProt P28324-2 1-405).
T3 sequence: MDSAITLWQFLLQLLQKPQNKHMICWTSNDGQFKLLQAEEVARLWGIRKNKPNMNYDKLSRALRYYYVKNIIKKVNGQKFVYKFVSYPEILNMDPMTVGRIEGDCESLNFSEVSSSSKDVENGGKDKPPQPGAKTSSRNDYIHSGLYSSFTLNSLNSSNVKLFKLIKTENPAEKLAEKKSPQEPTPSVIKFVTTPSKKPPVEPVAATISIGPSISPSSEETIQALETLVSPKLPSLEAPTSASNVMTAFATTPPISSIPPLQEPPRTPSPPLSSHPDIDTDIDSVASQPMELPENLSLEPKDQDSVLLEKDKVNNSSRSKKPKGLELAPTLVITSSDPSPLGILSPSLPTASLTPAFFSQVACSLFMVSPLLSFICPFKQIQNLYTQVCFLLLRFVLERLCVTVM
Particulars: protein: recombinant; tags: N-terminal GST; dsDNA, one strand shown. Summed up: as §1

The next test deals with T4, ETV2 (Homo sapiens, UniProt O00321 1-342).
T4 sequence: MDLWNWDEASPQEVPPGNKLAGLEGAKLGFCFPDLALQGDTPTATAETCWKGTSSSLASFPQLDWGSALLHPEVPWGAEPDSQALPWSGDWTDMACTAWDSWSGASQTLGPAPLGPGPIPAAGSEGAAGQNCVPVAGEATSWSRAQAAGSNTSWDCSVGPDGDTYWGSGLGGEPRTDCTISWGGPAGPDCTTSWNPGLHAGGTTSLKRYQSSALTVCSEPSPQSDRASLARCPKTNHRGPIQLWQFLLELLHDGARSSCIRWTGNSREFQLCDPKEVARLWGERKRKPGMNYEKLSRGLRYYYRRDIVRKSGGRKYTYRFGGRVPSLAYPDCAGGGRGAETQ
Particulars: protein: recombinant; tags: N-terminal GST; dsDNA, one strand shown. Summed up: as §1

A further test has as its target T5, ELF3 (Homo sapiens, UniProt P78545 1-371).
T5 sequence: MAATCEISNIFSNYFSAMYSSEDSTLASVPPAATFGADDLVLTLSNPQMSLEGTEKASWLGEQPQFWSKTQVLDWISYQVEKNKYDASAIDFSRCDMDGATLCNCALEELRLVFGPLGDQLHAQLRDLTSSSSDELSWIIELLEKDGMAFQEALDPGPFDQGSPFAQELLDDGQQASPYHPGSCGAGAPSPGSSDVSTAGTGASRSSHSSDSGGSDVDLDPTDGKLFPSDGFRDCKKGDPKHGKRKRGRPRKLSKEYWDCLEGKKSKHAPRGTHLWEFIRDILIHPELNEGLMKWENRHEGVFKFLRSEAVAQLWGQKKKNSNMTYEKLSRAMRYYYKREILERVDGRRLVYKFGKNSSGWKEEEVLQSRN
Particulars: protein: recombinant; tags: N-terminal GST; dsDNA, one strand shown. Summed up: as §1

The target in the next test is CRX (Homo sapiens, UniProt O43186 1-299). To be noted: protein: recombinant; tags: N-terminal GST; dsDNA, one strand shown. Summed up:
as §1

A further test concerns the target ETV1 (Homo sapiens, UniProt P50549 1-477). To be noted: protein: recombinant; tags: N-terminal GST; dsDNA, one strand shown. Summed up: as §1

Sequence of CRX (O43186 whole entry): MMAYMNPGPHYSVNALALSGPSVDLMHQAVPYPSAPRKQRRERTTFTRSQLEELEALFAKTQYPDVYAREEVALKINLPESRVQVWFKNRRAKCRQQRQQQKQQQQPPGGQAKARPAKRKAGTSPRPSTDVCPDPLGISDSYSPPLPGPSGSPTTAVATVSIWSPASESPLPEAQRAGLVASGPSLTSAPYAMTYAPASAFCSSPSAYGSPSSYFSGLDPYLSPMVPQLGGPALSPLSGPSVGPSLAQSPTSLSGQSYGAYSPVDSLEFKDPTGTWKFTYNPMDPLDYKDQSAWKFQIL
Sequence of HSF1 (Q00613 whole entry): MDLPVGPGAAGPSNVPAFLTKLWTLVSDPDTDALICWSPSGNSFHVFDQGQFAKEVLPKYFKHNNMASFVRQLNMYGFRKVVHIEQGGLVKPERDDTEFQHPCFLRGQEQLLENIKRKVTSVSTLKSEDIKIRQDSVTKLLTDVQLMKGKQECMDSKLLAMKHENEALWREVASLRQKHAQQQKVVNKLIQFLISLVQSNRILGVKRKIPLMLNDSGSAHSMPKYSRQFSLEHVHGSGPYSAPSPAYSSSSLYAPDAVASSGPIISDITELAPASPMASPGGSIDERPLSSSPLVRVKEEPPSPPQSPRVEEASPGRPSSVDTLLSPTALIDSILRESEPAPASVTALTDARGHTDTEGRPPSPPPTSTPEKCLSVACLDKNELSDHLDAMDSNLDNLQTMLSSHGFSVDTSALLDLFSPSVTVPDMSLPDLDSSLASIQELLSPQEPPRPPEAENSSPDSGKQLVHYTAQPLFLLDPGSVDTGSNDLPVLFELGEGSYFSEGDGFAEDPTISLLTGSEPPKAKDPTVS
Sequence of ETV1 (P50549 whole entry): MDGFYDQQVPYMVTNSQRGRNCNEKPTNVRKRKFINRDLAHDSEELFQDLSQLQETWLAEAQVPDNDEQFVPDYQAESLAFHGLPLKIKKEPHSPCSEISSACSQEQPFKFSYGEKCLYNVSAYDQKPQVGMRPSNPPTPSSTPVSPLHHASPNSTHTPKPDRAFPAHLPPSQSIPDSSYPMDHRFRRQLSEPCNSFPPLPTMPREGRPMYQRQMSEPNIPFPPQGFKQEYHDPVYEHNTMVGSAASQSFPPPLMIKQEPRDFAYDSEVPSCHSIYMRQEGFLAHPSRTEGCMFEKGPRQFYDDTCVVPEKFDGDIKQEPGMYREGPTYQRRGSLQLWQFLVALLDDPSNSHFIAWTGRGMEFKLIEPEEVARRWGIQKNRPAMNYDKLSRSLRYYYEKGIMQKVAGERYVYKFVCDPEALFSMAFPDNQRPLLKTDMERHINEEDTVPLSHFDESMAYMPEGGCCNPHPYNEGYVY

For the sequence CCTTTA, the binding signal in the test with FEV was 1.3 fold enrichment (6-mer frequency, TF over GST control); with ETV5, 1.22 fold enrichment (6-mer frequency, TF over GST control); with HSF1 it was 1.31 fold enrichment (6-mer frequency, TF over GST control); with SPIC it was 1.32 fold enrichment (6-mer frequency, TF over GST control); with ELF4, 1.35 fold enrichment (6-mer frequency, TF over GST control); in the test with ELK4 it was 1.42 fold enrichment (6-mer frequency, TF over GST control). For the same sequence, the binding signal in the test with ETV2 was 1.34 fold enrichment (6-mer frequency, TF over GST control); with ELF3, 1.51 fold enrichment (6-mer frequency, TF over GST control); in the test with CRX, 1.57 fold enrichment (6-mer frequency, TF over GST control); with ETV1, 1.37 fold enrichment (6-mer frequency, TF over GST control).
With TCTGCC, the binding signal is 1.38 fold enrichment (6-mer frequency, TF over GST control) in the test with FEV; 1.27 fold enrichment (6-mer frequency, TF over GST control) with ETV5; 1.35 fold enrichment (6-mer frequency, TF over GST control) with HSF1; 1.31 fold enrichment (6-mer frequency, TF over GST control) with SPIC; 1.53 fold enrichment (6-mer frequency, TF over GST control) with ELF4; 1.59 fold enrichment (6-mer frequency, TF over GST control) in the test with ELK4. Also, the binding signal with ETV2 is 1.24 fold enrichment (6-mer frequency, TF over GST control); in the test with ELF3, 1.28 fold enrichment (6-mer frequency, TF over GST control); with CRX it was 1.21 fold enrichment (6-mer frequency, TF over GST control); with ETV1, 1.36 fold enrichment (6-mer frequency, TF over GST control).
On to TCGCCT, for which the binding signal with FEV is 1.28 fold enrichment (6-mer frequency, TF over GST control); in the test with ETV5, 1.3 fold enrichment (6-mer frequency, TF over GST control); in the test with HSF1 it was 1.3 fold enrichment (6-mer frequency, TF over GST control); with SPIC, 1.22 fold enrichment (6-mer frequency, TF over GST control); with ELF4, 1.27 fold enrichment (6-mer frequency, TF over GST control); with ELK4, 1.5 fold enrichment (6-mer frequency, TF over GST control). In addition, the binding signal with ETV2 was 1.3 fold enrichment (6-mer frequency, TF over GST control); with ELF3 it was 1.31 fold enrichment (6-mer frequency, TF over GST control); with CRX, 1.32 fold enrichment (6-mer frequency, TF over GST control); in the test with ETV1, 1.41 fold enrichment (6-mer frequency, TF over GST control).
In the case of ACGTTT, the binding signal was 1.22 fold enrichment (6-mer frequency, TF over GST control) with FEV; 1.15 fold enrichment (6-mer frequency, TF over GST control) with ETV5; 1.05 fold enrichment (6-mer frequency, TF over GST control) with HSF1; 1.29 fold enrichment (6-mer frequency, TF over GST control) with SPIC; 1.14 fold enrichment (6-mer frequency, TF over GST control) with ELF4; 1.22 fold enrichment (6-mer frequency, TF over GST control) with ELK4. Further, the binding signal with ETV2 is 1.18 fold enrichment (6-mer frequency, TF over GST control); with ELF3, 1.08 fold enrichment (6-mer frequency, TF over GST control); in the test with CRX, 1 fold enrichment (6-mer frequency, TF over GST control); with ETV1, 1.22 fold enrichment (6-mer frequency, TF over GST control).
On to TGTGCT, for which the binding signal with FEV is 1.25 fold enrichment (6-mer frequency, TF over GST control); with ETV5, 1.18 fold enrichment (6-mer frequency, TF over GST control); with HSF1, 1.15 fold enrichment (6-mer frequency, TF over GST control); with SPIC it was 1.35 fold enrichment (6-mer frequency, TF over GST control); with ELF4, 1.17 fold enrichment (6-mer frequency, TF over GST control); with ELK4, 1.17 fold enrichment (6-mer frequency, TF over GST control). Besides, the binding signal with ETV2 is 1.21 fold enrichment (6-mer frequency, TF over GST control); with ELF3, 1.27 fold enrichment (6-mer frequency, TF over GST control); with CRX, 1.1 fold enrichment (6-mer frequency, TF over GST control); with ETV1, 1.18 fold enrichment (6-mer frequency, TF over GST control).
GGTCTT: the binding signal is 1.07 fold enrichment (6-mer frequency, TF over GST control) in the test with FEV; 1.14 fold enrichment (6-mer frequency, TF over GST control) with ETV5; 1.05 fold enrichment (6-mer frequency, TF over GST control) with HSF1; 1.02 fold enrichment (6-mer frequency, TF over GST control) with SPIC; 1.15 fold enrichment (6-mer frequency, TF over GST control) with ELF4; 1.11 fold enrichment (6-mer frequency, TF over GST control) in the test with ELK4. The binding signal is 1.08 fold enrichment (6-mer frequency, TF over GST control) with ETV2; 1.04 fold enrichment (6-mer frequency, TF over GST control) in the test with ELF3; 1.15 fold enrichment (6-mer frequency, TF over GST control) with CRX; 1.11 fold enrichment (6-mer frequency, TF over GST control) with ETV1.
For TGACCC, the binding signal with FEV was 1.46 fold enrichment (6-mer frequency, TF over GST control); in the test with ETV5, 1.41 fold enrichment (6-mer frequency, TF over GST control); with HSF1 it was 1.1 fold enrichment (6-mer frequency, TF over GST control); in the test with SPIC it was 1.24 fold enrichment (6-mer frequency, TF over GST control); with ELF4, 1.48 fold enrichment (6-mer frequency, TF over GST control); with ELK4, 1.39 fold enrichment (6-mer frequency, TF over GST control). Besides, the binding signal was 1.56 fold enrichment (6-mer frequency, TF over GST control) with ETV2; 1.37 fold enrichment (6-mer frequency, TF over GST control) with ELF3; 1.13 fold enrichment (6-mer frequency, TF over GST control) with CRX; 1.25 fold enrichment (6-mer frequency, TF over GST control) with ETV1.
For AACAAT, the binding signal with FEV is 1.29 fold enrichment (6-mer frequency, TF over GST control); in the test with ETV5, 1.29 fold enrichment (6-mer frequency, TF over GST control); in the test with HSF1, 1.48 fold enrichment (6-mer frequency, TF over GST control); with SPIC, 1.26 fold enrichment (6-mer frequency, TF over GST control); in the test with ELF4 it was 1.32 fold enrichment (6-mer frequency, TF over GST control); with ELK4, 1.27 fold enrichment (6-mer frequency, TF over GST control). Moreover, the binding signal with ETV2 was 1.31 fold enrichment (6-mer frequency, TF over GST control); with ELF3 it was 1.56 fold enrichment (6-mer frequency, TF over GST control); in the test with CRX, 1.24 fold enrichment (6-mer frequency, TF over GST control); with ETV1, 1.36 fold enrichment (6-mer frequency, TF over GST control).
